9 compounds from PubChem BioAssay (NCI) can be followed below.

Values joined by “and” are separate entries in the source; they are usually repeats but may differ in a detail not shown here. Identical values can stand only once. The panel holds about 83,000 compounds, 20% with a hit somewhere; the sample as a whole holds those more often.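 The endpoint reported here, percent growth, reads 100 for growth as untreated, 0 for no net growth and -100 for all cells dead.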 Active and inactive are the calls of the source. Rule for the calls: active = growth percent below 10; inactive = the rest.

Test systems include HCT-15 colon; HT29 colon; SNB-19 CNS; U251 CNS; PC-3 prostate; UACC-62 melanoma; LOX IMVI melanoma; SK-MEL-5 melanoma; SK-MEL-28 melanoma.
What all share (experiment): NCI-60 one-dose screen, 48 h (100 = growth as untreated, 0 = no growth, -100 = all killed)
For a further test, the system named is SNB-75 CNS. As to conditions: 10 µM.

On to `CO[C@H](C(=O)[C@@H](O)[C@@H](C)O)[C@@H]1Cc2cc3cc(OC4CC(OC5CC(O)C(O)C(C)O5)C(O)C(C)O4)c(C)c(O)c3c(O)c2C(=O)[C@H]1OC1CC(OC2CC(OC3CC(C)(O)C(O)C(C)O3)C(O)C(C)O2)C(O)C(C)O1` (some centres not stated), for which the growth in the test on HCT-15 colon (10 µM) is 6.74% (active); with HT29 colon (10 µM) it was 0.182% (active); in the test with SNB-75 CNS it was -56.9% (active); in the test with SNB-19 CNS (10 µM), 13.3% (inactive); in the test with U251 CNS (10 µM unless noted), 9.37% (active); in the test on PC-3 prostate (10 µM) it was 10.5% (inactive). For the same compound, the growth was -58.6% (active) in the test with UACC-62 melanoma (10 µM) and 7.02% (active) in the test with LOX IMVI melanoma (10 µM unless noted).

With `O=c1ccn(C2CC(O)C(COC(c3ccccc3)(c3ccccc3)c3ccccc3)O2)c(=O)[nH]1` (configuration not stated), the growth is 88.9% (inactive) in the test on HCT-15 colon (10 µM); 33.4% (inactive) in the test on HCT-15 colon (100 µM); 86% (inactive) with HT29 colon (10 µM); 33.1% (inactive) with HT29 colon (100 µM); 98.2% (inactive) in the test with SNB-19 CNS (10 µM); 69.8% (inactive) with SNB-19 CNS (100 µM). The growth in the test on U251 CNS (10 µM unless noted) is 55.5% [100 µM] (inactive); with PC-3 prostate (10 µM) it was 59.5% (inactive); in the test with PC-3 prostate (100 µM), 15% (inactive); with SK-MEL-5 melanoma (10 µM) it was 93.3% (inactive); with SK-MEL-5 melanoma (100 µM) it was 32.2% (inactive); in the test with UACC-62 melanoma (10 µM) it was 82.6% (inactive). For the same compound, the growth in the test on UACC-62 melanoma (100 µM) was 29.8% (inactive); in the test with LOX IMVI melanoma (10 µM unless noted), 79.2% (inactive); in the test with SK-MEL-28 melanoma (10 µM) it was 118% (inactive); in the test with SK-MEL-28 melanoma (100 µM) it was 45.6% (inactive).

In the case of `COc1cccc2c1C(=O)c1c(O)c3c(c(O)c1C2=O)C[C@@](O)(C(=O)CO)C[C@@H]3OC1CC(N)C(O)C(C)O1` (some centres not stated), the growth with HCT-15 colon (0.0025 µM) was 99.2% (inactive); with HCT-15 colon (1 µM), 81.9% (inactive); in the test with HCT-15 colon (2.5 µM), 70.2% (inactive); with HCT-15 colon (10 µM), 15.2% (inactive); in the test on HT29 colon (0.0025 µM), 93.2% (inactive); in the test with HT29 colon (1 µM) it was 40.7% (inactive). Further, the growth with HT29 colon (2.5 µM) is 55% (inactive); in the test with HT29 colon (10 µM) it was 4.69% (active); in the test with SNB-19 CNS (0.0025 µM), 92.5% (inactive); with SNB-19 CNS (1 µM), 21.1% (inactive); in the test on SNB-19 CNS (2.5 µM) it was 35.6% (inactive); in the test on SNB-19 CNS (10 µM), -0.904% (active). Besides, the growth in the test on U251 CNS (0.0025 µM) is 83.6% (inactive); in the test on U251 CNS (2.5 µM), 16.4% (inactive); with U251 CNS (10 µM), 9.22% (active); in the test with PC-3 prostate (0.0025 µM), 100% (inactive); with PC-3 prostate (1 µM), 54.7% (inactive); in the test on PC-3 prostate (10 µM), 1.27% (active). Further, the growth was 93.2% (inactive) with SK-MEL-5 melanoma (0.0025 µM); -85.1% (active) in the test on SK-MEL-5 melanoma (10 µM); 97.5% (inactive) with UACC-62 melanoma (0.0025 µM); 14.8% (inactive) in the test on UACC-62 melanoma (1 µM); -60% (active) in the test with UACC-62 melanoma (10 µM); 81.7% (inactive) in the test with LOX IMVI melanoma (0.0025 µM). Besides, the growth with LOX IMVI melanoma (1 µM) is 8.33% (active); in the test with LOX IMVI melanoma (10 µM), 5.68% (active); in the test on SK-MEL-28 melanoma (0.0025 µM), 93.7% (inactive); in the test with SK-MEL-28 melanoma (1 µM), 65.7% (inactive); with SK-MEL-28 melanoma (2.5 µM), 70.7% (inactive); in the test with SK-MEL-28 melanoma (10 µM), -17% (active).

As for `Clc1cc(Cl)c(Cl)nn1`, the growth is 107% (inactive) in the test with HCT-15 colon (10 µM); 99.2% (inactive) in the test on HT29 colon (10 µM); 94.2% (inactive) in the test with SNB-19 CNS (10 µM); 81.1% (inactive) in the test with U251 CNS (10 µM unless noted); 80.9% (inactive) with PC-3 prostate (10 µM); 103% (inactive) in the test with SK-MEL-5 melanoma (10 µM unless noted). The growth with UACC-62 melanoma (10 µM) was 88.7% (inactive); in the test on LOX IMVI melanoma (10 µM unless noted) it was 95.7% (inactive); with SK-MEL-28 melanoma (10 µM), 116% (inactive).

For `CCCC1CCC(=C2C(=O)CCC2=O)O1` (configuration not stated), the growth in the test on HCT-15 colon (10 µM) is 105% (inactive) and 92% (inactive); with HT29 colon (10 µM), 94.2% (inactive) and 97.4% (inactive); in the test on SNB-75 CNS, 81.8% (inactive) and -17.8% (active); in the test with SNB-19 CNS (10 µM) it was 99.7% (inactive) and 98.9% (inactive); in the test with U251 CNS (10 µM unless noted), 102% (inactive) and 98.5% (inactive); in the test on PC-3 prostate (10 µM) it was 95.1% (inactive) and 103% (inactive). The growth was 88.6% (inactive) and 102% (inactive) in the test with SK-MEL-5 melanoma (10 µM unless noted); 86.8% (inactive) and 93.7% (inactive) in the test on UACC-62 melanoma (10 µM); 94.5% (inactive) and 97.6% (inactive) in the test on LOX IMVI melanoma (10 µM unless noted); 103% (inactive) in the test with SK-MEL-28 melanoma (10 µM).

Consider `O=C(C(=Cc1ccccc1)C(=O)c1ccccc1)c1ccccc1`, for which the growth was 28.1% (inactive) and 88.8% (inactive) in the test with HCT-15 colon (10 µM); 47.1% (inactive) and 91.2% (inactive) with HT29 colon (10 µM); 69.7% (inactive) and 81.4% (inactive) in the test on SNB-75 CNS; 46.9% (inactive) and 92.4% (inactive) in the test on SNB-19 CNS (10 µM); 86.2% (inactive) in the test on U251 CNS (10 µM unless noted); 48.3% (inactive) and 77.7% (inactive) in the test on PC-3 prostate (10 µM). Further, the growth was 66.6% (inactive) and 94.4% (inactive) in the test on SK-MEL-5 melanoma (10 µM unless noted); 48.8% (inactive) and 66.7% (inactive) with UACC-62 melanoma (10 µM); -56.4% (active) and 77.5% (inactive) in the test with LOX IMVI melanoma (10 µM unless noted); 60.4% (inactive) and 105% (inactive) in the test on SK-MEL-28 melanoma (10 µM).

Turning to `OCC1OC(n2cnc3c(=S)nc[nH]c32)C(O)C1O` (configuration not stated), the growth in the test with HCT-15 colon (10 µM) was 104% (inactive) and 55.5% (inactive); with HT29 colon (10 µM), 98.4% (inactive) and 45.9% (inactive); in the test with SNB-75 CNS, 110% (inactive) and 60.5% (inactive); with SNB-19 CNS (10 µM) it was 111% (inactive) and 97.4% (inactive); in the test with U251 CNS (10 µM unless noted), 93.5% (inactive) and 83.2% (inactive); in the test with PC-3 prostate (10 µM), 89.1% (inactive) and 73.1% (inactive). In addition, the growth is 102% (inactive) and 80.9% (inactive) in the test with SK-MEL-5 melanoma (10 µM unless noted); 92.3% (inactive) and 26.7% (inactive) in the test on UACC-62 melanoma (10 µM); 98.2% (inactive) and 16.1% (inactive) in the test on LOX IMVI melanoma (10 µM unless noted); 113% (inactive) in the test on SK-MEL-28 melanoma (10 µM).

As to `Clc1ccc(/C=C/c2ccccn2)c(Cl)c1`, the growth in the test with HCT-15 colon (10 µM) is 68.2% (inactive); in the test with HT29 colon (10 µM), 83.3% (inactive); in the test on SNB-75 CNS, 61.2% (inactive); in the test on SNB-19 CNS (10 µM), 92.7% (inactive); in the test with U251 CNS (10 µM unless noted) it was 79.1% (inactive); with PC-3 prostate (10 µM) it was 85.9% (inactive). In addition, the growth is 81.6% (inactive) in the test on SK-MEL-5 melanoma (10 µM unless noted), 80.6% (inactive) in the test on UACC-62 melanoma (10 µM), 91.3% (inactive) in the test on LOX IMVI melanoma (10 µM unless noted) and 120% (inactive) in the test with SK-MEL-28 melanoma (10 µM).

For `CCN(CC)c1ccc(NC(C(=O)c2ccccc2)c2ccccc2)cc1` (configuration not stated), the growth in the test on HCT-15 colon (10 µM) was -16.4% (active); in the test with HT29 colon (10 µM), 12.4% (inactive); in the test with SNB-19 CNS (10 µM) it was 36.6% (inactive); with U251 CNS (10 µM unless noted) it was -17.5% (active); in the test with PC-3 prostate (10 µM) it was 83.7% (inactive); in the test on SK-MEL-5 melanoma (10 µM unless noted) it was 78.8% (inactive). For the same compound, the growth in the test on UACC-62 melanoma (10 µM) was 28.3% (inactive); in the test on LOX IMVI melanoma (10 µM unless noted), -43.4% (active); in the test on SK-MEL-28 melanoma (10 µM), 16.9% (inactive).
